Pf Dd2 growth: qHTS Primary assay for Inhibitors of Plasmodium falciparum Dd2 growth in vitro. hit rate 4.3% among 120,000. P. falciparum Dd2 growth, SYBR Green, 72 h. Potency, µM (top dose mostly 28.9 µM), usual class: inhibitors; active = well fitted inhibition curve with a large enough effect; also: nearly all actives have a fitted effect of over 65% in size
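Readout: SYBR Green fluorescence, 485 nm excitation, 535 nm emission, after ~16 h lysis at 37C. Before that, Dd2-infected red cells (2.5% hematocrit) grew 72 h with compound, 29 uM top final concentration.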
A number is an active result; - = inactive; [ ] = remark or other dose. The sample as a whole holds a higher share of hits than the screen did.

SMILES | Pf Dd2 growth
COc1ccc(C)cc1NC(=O)c1oc2ccc(S(=O)(=O)N3CCCCC3)cc2c1C | -
CCCOc1ccc(CNC(=O)CC2CCOCC2)cc1 | -
CCc1cn(C[C@H](NCCC(C)C)C(=O)O)c(=O)[nH]c1=O | -
O=C1CC(c2ccccc2)N(C(=O)CNC(=O)c2[nH]nc3c2COc2ccccc2-3)CCCCCN1 (stereo not drawn) | 2.51µM
COCCCNC(=O)CCc1nc(C2CCCN2S(C)(=O)=O)no1 (stereo not drawn) | -
COc1ccc(CN2CCOC[C@H](Oc3cccc(C)n3)C2)cc1 | -
CCOc1ccc(-c2nnc(SCC(=O)c3ccc(Br)cc3)n2-c2ccccc2)cc1 | -
Cc1cc(C(=O)N(CCC(=O)NCc2ccccc2)CCC(C)C)c(C)o1 | -
CC(=O)Nc1ccc(C(=O)N2CCN(c3cc(-c4ccc(F)cc4)[nH]n3)CC2)cc1 | -
O=C(C1CN(S(=O)(=O)c2ccccc2)CC12CCCCC2)N1CCOCC1 (stereo not drawn) | -
Cn1cc(CN2CCc3c([nH]n(CCO)c3=O)C2)c(-c2ccccc2)n1 | -
CCOc1ccc(C(=O)Nc2c(C)nc(Nc3ccccc3)nc2Nc2ccccc2)cc1OCC | 13µM
O=C1CO[C@H]2CCN(Cc3ccccc3)CC[C@@H]2N1CCc1cccnc1 | -
CCOC(=O)c1ccc2c(c1)N(Cc1ccccc1)C(=O)c1ccccc1S2 | -
COc1ccc(-c2nc3cc(C)ccn3c2NC(=O)c2ccc(C)c(C)c2)cc1 | -
CCn1cc(C(=O)N2CCN(c3ccccc3F)CC2)c(=O)c2cc(S(=O)(=O)N(C)C)ccc21 | -
O=C(C1CCOCC1)N1CCCC1c1nc(C2CCOCC2)no1 (stereo not drawn) | -
COc1ccc(NC(=O)Cc2c[nH]c3ncc(-c4ccccc4)cc23)cn1 | -
COc1ccc(-c2noc([C@@H]3Cc4nc[nH]c4CN3C(=O)NC3CCCCC3)n2)cc1 | 12.6µM
CC(C)CCC(=O)N[C@@H]1CN(C)C[C@H]1CN(C)C | -
CCOC(=O)C1=C(C)N(Cc2ccc(C(=O)N3CCCCC3)cc2)C(=O)CC1c1cccc(C)c1 (stereo not drawn) | 5µM
O=C(O)CCC(=O)N1Cc2ccccc2CC2(CCCN2Cc2cccnc2)C1 (stereo not drawn) | -
O=C(Nc1cccc(C(F)(F)F)c1)Nc1ccc2snnc2c1 | 1.12µM
CO[C@H]1[C@H](NC(=O)c2ccc(C)nc2)c2ccccc2C12CCNCC2 | -
CN1C(=O)CC[C@]2(C(=O)NCc3cccc(F)c3)CCCC[C@@H]12 | -
SMILES | Pf Dd2 growth
CCOC(=O)c1[nH]c(C)c(CCC(=O)Nc2cc(C)ccc2OC)c1C | -
CCCOc1ccc(/C=C/C(=O)Nc2sc3c(c2C(=O)OCC)CCC(C)C3)cc1OC (stereo not drawn) | -
Cc1nc2nncn2c(Nc2ccc(F)cc2)c1C | -
O=C1NC(=NC2CCCCC2)C2(CCN(Cc3ccccc3)CC2)N1c1cc(F)cc(F)c1 | -
COc1ncccc1-c1ncc2c(n1)OCCN(c1cccc(C(F)(F)F)c1)C2=O | -
CCc1nc2ccc(C(=O)N3CCN(c4ccccc4)CC3)cc2nc1CC | 6.31µM
COc1cccc(CN2CCOC[C@H](O)C2)c1 | -
CS(=O)(=O)N1CCC(OC2CCN(C(=O)Nc3ccccc3C(F)(F)F)CC2)CC1 | -
CNC(=O)N1CCCCCCNC(=O)[C@@H]2CCCC[C@@H]21 | -
CCOC(=O)c1c(NC(=O)COc2ccccc2F)sc2c1CCCC2 | -
N#Cc1ccc(C(=O)N2CCCCCCNC(=O)[C@@H]3C[C@@H](c4nc(Cc5ccccc5)no4)C[C@@H]32)cc1 | 11.2µM
CC(C)c1nc2c(c(-c3ccc(O)cc3)n1)CN(C(=O)Nc1ccc(Cl)cc1)CC2 | 11.2µM
CN(C)C[C@@H]1CN(C(=O)c2cccc(N3CCCC3=O)c2)C[C@@H]1CO | -
Cc1c(NC(=O)c2ccc(N3CCC(C)CC3)c([N+](=O)[O-])c2)cccc1-c1nc2ccccc2o1 | -
O=C(NC1CCN(Cc2ccccc2)CC1)C1CCCN(c2cnn(Cc3ccccc3)c(=O)c2)C1 (stereo not drawn) | -
Cc1cc(NC(=O)N2CCC(Oc3ncccc3C(=O)N(C)C)C2)ccc1Br (stereo not drawn) | -
COc1ccc(C2Cn3nnc(-c4nc(-c5ccc(C)cc5)no4)c3CO2)cc1 (stereo not drawn) | -
CC(=O)N1CCC2(COc3ncccc3[S+](=O)([O-])N2)C1 (stereo not drawn) | -
CCc1ccc(NC(=O)CSc2nc(-c3ccccc3)c(C#N)c(=O)[nH]2)cc1 | -
Cc1ccccc1C(=O)Nc1ccc2nc(Nc3cccc(C(F)(F)F)c3)cc(C)c2c1 | -
COC[C@H]1NC(=O)CC[C@H]1C(=O)NCCc1ccccc1 | -
CCOc1ccc(N2CC(c3nc4ccccc4n3CCC3CCCCC3)CC2=O)cc1 (stereo not drawn) | 11µM
O=C1NCc2ccccc2CC12CCN(Cc1ccc(Oc3ccccc3)cc1)C2 (stereo not drawn) | 11µM
COc1ccccc1NC(=O)CSc1nc(-c2ccc(C(C)(C)C)cc2)c(C#N)c(=O)[nH]1 | 10µM
COc1ccc(Cl)cc1NC(=O)c1c(OC)cc(=O)n2c1CCCC2 | -
SMILES | Pf Dd2 growth
Cc1cccc(NC(=O)Cn2c(-c3cnccn3)nc(C)c(CCO)c2=O)c1C | -
Cc1nn(C)cc1C(=O)N1C[C@@H](CO)[C@H](c2ccccn2)C1 | -
COc1ccc(-n2nc3ccc(NC(=O)c4cccc(OCCC(C)C)c4)cc3n2)cc1 | -
COc1ccccc1CCNC(=O)Cc1c(C)c2c(cc(C)c3c(C)c(C)oc32)oc1=O | -
CC(=O)N1CCC2(CC1)C(=NC1CCCC1)NC(=O)N2c1cc(F)cc(F)c1 | -
CCOc1ccccc1C(=O)NCC(=O)N1CCN(c2ccccn2)CC1 | -
O=C(c1ccccc1)N1CCC(c2nn(-c3ccc(F)cc3)c(=O)[nH]2)CC1 | -
O=C(Nc1cc(F)ccc1F)C1CN(S(=O)(=O)c2cccnc2)CC12CCCCC2 (stereo not drawn) | -
CCCOc1cccc(C2c3c(-c4ccccc4O)n[nH]c3C(=O)N2Cc2ccco2)c1 (stereo not drawn) | 5.62µM
COc1cncc(CN2C[C@H]3[C@H](C2)[S+](=O)([O-])C(C)(C)C(=O)N3CC2CCOCC2)c1 | -
O=C1c2[nH]nc(-c3ccccc3)c2C(c2ccccc2)N1c1cccc(C(F)(F)F)c1 (stereo not drawn) | -
CN1CCC(N(C)C(=O)CCC[C@@H]2[C@H]3CCCN4CCC[C@@H](CN2Cc2ccccc2)[C@@H]34)CC1 | -
COc1ccc(-c2nc(C3CC(=O)N(c4ccc(C)cc4)C3)no2)c(OC)n1 (stereo not drawn) | -
CCN1CCN(C(=O)c2cnn(-c3ccc(F)cc3F)c2C2CCN(C(=O)OC(C)(C)C)CC2)CC1 | -
COc1ccc(-c2oc3ncn4nc(-c5ccccc5C)nc4c3c2-c2ccc(OC)cc2)cc1 | -
C=CCc1ccccc1OCCN(C)Cc1nc(C)ccc1O | 8.9µM
COCC1(CNC(=O)c2nc3ccccc3[nH]2)C[C@@H](O)[C@@H](O)C1 (stereo partly drawn) | -
CN1CCN(C(=O)c2ccc3c(c2)N(Cc2c(F)cccc2Cl)C(=O)c2ccccc2S3)CC1 | 0.2µM
O=C(NC1CCCC1)C1c2ccccc2C(=O)N(Cc2ccccc2)C12CCCC2 (stereo not drawn) | -
Cc1c(Cl)cccc1-n1ncc(C(=O)NC2CCCCC2)c1C1CCN(C(=O)OC(C)(C)C)CC1 | -
O=C(NCCc1ccccc1)N(C1CCOCC1)C1CCN(Cc2cccnc2)CC1 | -
Cc1cc(Nc2cccc(C(F)(F)F)c2)nc2ccc(NC(=O)Cc3ccc(Cl)cc3)cc12 | 11.2µM
Cc1noc(C2CC3(CCN(C(=O)COc4ccc(F)cc4)CC3)CN2C)n1 (stereo not drawn) | -

Screening results from PubChem.
